Test results as given in PubChem BioAssay (NCI).
This is part of a sample that, as a whole, favours compounds with a hit. Of some 83,000 tested, about 20% had one in any assay.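 Method: cells in 96-well plates; compound added at one concentration; 48 h incubation; percent growth measured; values under 10 scored active.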 Calls of active or inactive are those of the source.

system: OVCAR-3 ovarian; experiment: NCI-60 one-dose screen, 48 h (100 = growth as untreated, 0 = no growth, -100 = all killed); conditions: 10 µM unless noted

Row | Structure (SMILES) | growth
1 | CCN(CC)C(=O)O/N=C(/C)c1ccccc1 | 109% (inactive)
2 | C=C1C(=O)O[C@H]2[C@H]1CC/C(COC(=O)NCc1ccc(Cn3c(=O)sn(CCCl)c3=O)cc1)=C\CC[C@@]1(C)O[C@@H]21 | -26.2% (active)
3 | COc1ccc2c(c1)sc1nc(-c3ccccc3)c(-c3cccc4ccccc34)n12 | -50.3% (active)
4 | c1ccc(-c2nnn(-c3ccccc3)n2)cc1 | 111% (inactive)
5 | CC(C)N(C(=S)SSC(=S)N(C(C)C)C(C)C)C(C)C | 108% (inactive)
6 | Cc1ccc2c(C)c3c(ccc4ccccc43)c[n+]2c1 | 53.2% (inactive)
7 | O=C(N/N=C/c1ccc([N+](=O)[O-])cc1)c1ccccc1Nc1ccnc(C(F)(F)F)c1 | 91.5% (inactive)
8 | CC(C)CC1NC(=O)C(CC(C)C)N(CO)C1=O (centres undefined) | 123% (inactive)
9 | Cc1ccccc1C1CC(=O)c2ccccc2C1C (centres undefined) | 116% (inactive)
10 | O=C1/C(=C/N2N=C(c3ccc(Cl)cc3)CC2c2ccccc2O)SC(=S)N1c1cccc(C(F)(F)F)c1 (centres undefined) | 54.6% (inactive)
11 | CN(C)CC(=O)c1ccc2cc(Br)c3ccccc3c2c1 | 85.8% (inactive)
12 | CCN(C(=O)CCl)C(C)(C)C(SSSC(c1ccc(Cl)cc1)C(C)(C)N(CC)C(=O)CCl)c1ccc(Cl)cc1 (centres undefined) | 72.3% (inactive)
13 | COc1ccc(NC(=O)Cn2c(=O)sc3c(-c4ccc(Cl)cc4)cc(-c4ccc(Cl)cc4)nc32)cc1 | 115% (inactive)
14 | COc1cccc(/C=N\Nc2ccc([N+](=O)[O-])cn2)c1O | 8.54% (active)
15 | CCN(CC)CC(=O)Nc1c(C)cc(C(=O)NN)cc1C | 100% (inactive)
16 | CCCC(CCC)(C(N)=O)C(=O)O | 110% (inactive)
17 | COc1cnc2c(c1)C(=O)c1c-2n(CCCNC(C)C)c(=O)c2cc(Cl)ccc12 | -78.3% (active)
18 | Cc1nn(-c2cccc(Cl)c2)c(C)c1N=Nc1ccc(Br)cc1 | 112% (inactive)
19 | CCCCCCCCCCCCNC(=O)N[C@H](C(=O)N[C@H]1/C=C/OCCNC(=O)/C=C/[C@H](C(C)C)NC1=O)C(C)C | 24.1% (inactive)
20 | Cc1ccc(C(CN(C)C)C(=O)c2ccccc2)cc1 (centres undefined) | -8.33% (active)

Row | Structure (SMILES) | growth
21 | CCCCCCCCCCCCCCCCCC(=O)[O][Sn]([CH2]CCC)([CH2]CCC)[CH2]CCC | -100% (active)
22 | Cc1c2c(cc3c1[nH]c1ccccc13)C=NCC2 | 101% (inactive)
23 | COc1ccc(C(=O)C(CN(C)C)c2ccc(OC)cc2)cc1 (centres undefined) | -4.36% (active)
24 | CC(=O)O[C@H]1CC[C@]2(C)[C@H]3CC=C4[C@@H]5CC(C)(C)CC[C@]5(C(=O)OCC(COC(=O)C(Cl)Cl)(COC(=O)C(Cl)Cl)NC(=O)C(Cl)Cl)CC[C@@]4(C)[C@]3(C)CC[C@H]2C1(C)C | 67% (inactive)
25 | COc1ccc2c(c1)C1=NN(C(=O)CO)[C@H](c3ccc(OC(F)(F)F)cc3)[C@@H]1CC2 | 88.6% (inactive)
26 | COc1ccc(Cl)cc1Nc1nc(C(F)(F)F)ccc1C(=O)NN | 33.6% (inactive)
27 | CC(C)c1cccc(C#N)c1 | 111% (inactive)
28 | COc1ccc2nc3ccccc3c(NCc3ccc(C)cc3)c2c1 | 46.9% (inactive)
29 | CS(=O)(=O)c1ccc(C(=O)N/N=C/c2ccccc2Cl)cc1 | 103% (inactive)
30 | CC(C)(C)c1ccc(C(=O)Nc2sc3cc(O)ccc3c2C(N)=O)cc1 | 90.8% (inactive)
31 | COc1cc(/C=C\c2cc(/C=C\c3ccc(O)c(OC)c3)n(C(=O)Nc3ccc(C(F)(F)F)cc3)n2)ccc1O | 13.8% (inactive)
32 | CCOC(=O)c1cc(N)nc2ccccc12 | 109% (inactive)
33 | CCSCC1CC(O)(c2ccccc2)C(c2ccccc2)C(c2ccc(F)cc2)O1 (centres undefined) | -62.9% (active)
34 | CN1C2CCC1/C(=C\c1ccc(Cl)cc1)C(=O)/C2=C/c1ccc(Cl)cc1 | 46% (inactive)
35 | CCOC(=O)C1=C(C)NC(=S)NC1c1ccccc1 (centres undefined) | 110% (inactive)
36 | C=C1C(=O)O[C@H]2[C@H]1CC/C(COC(=O)N[C@@H](Cc1c[nH]c3ccccc13)C(=O)OC)=C\CC[C@@]1(C)O[C@@H]21 | -40.3% (active)
37 | Cc1nc(N)nc2c1CCC(Nc1ccccc1)S2 (centres undefined) | 108% (inactive)
38 | COc1cc(OC)c2sc(-c3ccc(-n4cncc4-c4ccc(OC)c(N)c4)cc3)nc2c1 | 77.4% (inactive)
39 | COc1cc(OC)cc(-c2ccc(-c3ccc(C(=N)N)s3)s2)c1 | -42.9% (active)
